# Data reported in PubChem BioAssay (NCATS).
# Results filed as inconclusive are left out. Where a call stands in place of a potency, no number is given. Active and inactive are the calls of the source. Calls come from the whole dose curve; as a rule, active = well fitted curve in the direction sought with a large enough effect; inconclusive = small, poorly fitted or top-dose-only effect, or another doubt; inactive = no such curve, though single readings can be large; an effect the other way counts as inactive or inconclusive.
# Assays:
# [1] = Confirmatory screen GU Rhodamine qHTS for Zika virus inhibitors qHTS (AID 1347157); details: purified enzyme assay, Rhodamine110 substrate fluorescence, 15 min; note: potency is the fitted concentration of half-maximal effect; nearly all actives have a fitted effect of over 70% in size
# How it was run: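 Compounds, tested up to 114 microM, were incubated for 15 minutes with 25 nM unlinked NS2B-NS3 protease at pH 8.0. Cleavage of 1.5 microM Rhodamine110 substrate was then followed by fluorescence for 15 minutes.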
# [2] = test system: Zika virus NS2B-NS3 protease (unlinked complex); test: Primary screen GU Rhodamine qHTS for Zika virus inhibitors: Unlinked NS2B-NS3 protease assay (AID 1347159); details: Recombinant ZIKV NS2B-NS3 protease, Rhodamine110 substrate fluorescence; series mostly up to 107 µM; note: nearly all actives have a fitted effect of over 60% in size; note: potency is the fitted concentration of half-maximal effect
# How it was run: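 In dose–response format, inhibition of unlinked protease (25 nM) was measured with 1.5 microM bis-peptide Rhodamine110 substrate. Aprotinin served as the intraplate control.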
# [3] = test system: Zika virus NS2B-NS3 protease (linked construct); test: Primary screen NINDS Rhodamine qHTS for Zika virus inhibitors (AID 1347160); details: purified NS2B-NS3 protease, Rhodamine110 substrate fluorescence; series mostly up to 57.1 µM; note: nearly all actives have a fitted effect of over 55% in size; note: potency is the fitted concentration of half-maximal effect
# How it was run: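 Each compound, titrated, sat 15 min with 25 nM linked protease before 1.5 microM Rhodamine110 substrate went in. Fluorescence gain over the next 15 min, in pH 8.0 Tris with Tween 20, gave Hill-fitted curves.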
# [4] = test system: Zika virus NS2B-NS3 protease; test: Primary screen GU AMC qHTS for Zika virus inhibitors (AID 1347154); details: Zika NS2B-NS3 unlinked protease, AMC fluorogenic substrate; series mostly up to 54.1 µM; note: nearly all actives have a fitted effect of over 70% in size; note: potency is the fitted concentration of half-maximal effect
# How it was run: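 Unlinked Zika NS2B hydrophilic domain–NS3 protease complex at 25 nM in 10 mM Tris-HCl pH 8.0, 0.01% Tween 20, with an AMC peptide substrate. Fluorescence change (340/450 nm) over 15 min at room temperature, normalized to controls, fitted to 4-parameter Hill.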
# [5] = ZIKV-mCherry secondary qHTS for Zika virus inhibitors (AID 1347158); details: Vero cells, ZIKV-mCherry infection imaging, 48-72 h; series mostly up to 49.2 µM; note: top concentration of the series differs between compounds
# How it was run: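 Read-out is percent infection: mCherry-positive Vero cells (nuclear-proximal intensity >450 RFU, 3 SD above negative controls) counted by high-content imaging of Hoechst-stained, PFA-fixed wells after 48-72 h with ZIKV-mCherry at MOI 1 and compound.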
# [6] = Confirmatory screen NINDS Rhodamine qHTS for Zika virus inhibitors (AID 1347161); details: purified enzyme assay, Rhodamine110 substrate fluorescence, 15 min; series mostly up to 114 µM; note: potency is the fitted concentration of half-maximal effect; nearly all actives have a fitted effect of over 60% in size
# How it was run: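 Enzyme (25 nM, linked NS2B-NS3) was preincubated 15 min with compound in 10 mM Tris-HCl pH 8.0, 0.01% Tween 20. Rhodamine110 substrate (1.5 microM) was then added and fluorescence read at start and after 15 min.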
# [7] = test system: Zika virus NS2B-NS3 protease (linked); test: 384 well plate NINDS AMC confirmatory qHTS for Zika virus inhibitors (AID 1347163); details: Recombinant NS2B-NS3 protease, Ac-VKTGKR-AMC fluorescence; series mostly up to 1 mM;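 note: fluorescence of AMC released from Ac-VKTGKR-AMC peptide cleaved by the protease; top concentration of the series differs between compounds; nearly all actives have a fitted effect of over 50% in size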
# How it was run: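 Enzyme (5, 30 or 60 nM final) first met test compounds for ~15 min. The AMC-tagged peptide Ac-VKTGKR-AMC followed at 30 microM. Fluorescence was then recorded at 25 min and scaled against no-enzyme and no-inhibitor wells.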
# [8] = test system: Zika virus NS2B-NS3 protease (linked construct); test: 384 well plate NINDS Rhodamine confirmatory qHTS for Zika virus inhibitors (AID 1347164); details: rhodamine-110 peptide substrate fluorescence; series mostly up to 100 µM; note: potency is the fitted concentration of half-maximal effect; nearly all actives have a fitted effect of over 65% in size
# How it was run: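 Compounds are incubated about 15 minutes with linked protease (5, 30 or 60 nM final). Rhodamine 110-tagged Ac-LKRR substrate (10 microM final) is added and fluorescence measured after 25 minutes.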
smiles,measurement,setting,value
CC(C)c1cc(C(C)C)c(CC(=O)NS(=O)(=O)Oc2c(C(C)C)cccc2C(C)C)c(C(C)C)c1,Potency,[1],2.21 µM (active)
same,Potency,[2],3.16 µM (active)
same,Potency,[3],3.16 µM (active)
C[C@@]12C[C@@]3(O)O[C@@H](O1)[C@]1(COC(=O)c4ccccc4)[C@@H]3C[C@@]12O[C@@H]1O[C@H](CO)[C@@H](O)[C@H](O)[C@@H]1O,Potency,[4],inactive
CS(=O)(=O)N1CCc2c(-c3cnc(N)nc3)nc(N3CCOCC3)nc21,Potency,[4],inactive
same,Potency,[2],inactive
same,Potency,[3],inactive
CCN(CC)Cc1ccc2cc(COC(=O)Nc3ccc(C(=O)NO)cc3)ccc2c1,Potency,[4],inactive
same,Potency,[2],inactive
same,Potency,[3],inactive
Cc1cnc(Nc2ccc(N3CCN(C)CC3)cc2)nc1Nc1cccc(S(=O)(=O)NC(C)(C)C)c1,Potency,[4],inactive
CC(C)C[C@H](NC(=O)[C@@H](NC(=O)c1cccc(-c2ccccc2)n1)[C@@H](C)O)B(O)O,Potency,[4],inactive
same,Potency,[2],inactive
same,Potency,[3],inactive
CCCCCCCCCCCCc1ccc(S(=O)(=O)Nc2nncs2)cc1,Potency,[4],inactive
O=c1c(O)c(-c2ccc(O)c(O)c2)oc2cc(O)ccc12,Potency,[4],17.1 µM (active)
same,Potency,[1],44.7 µM (active)
same,Potency,[5],inactive
same,Potency,[3],22 µM (active)
same,Potency,[6],44.7 µM (active)
same,Potency,[7],inactive
same,Potency,[8],316 µM (active)
COc1ccc(S(=O)(=O)Nc2cccnc2Nc2ccc(O)cc2)cc1,Potency,[4],inactive
same,Potency,[2],inactive
same,Potency,[3],inactive
CCOC(=O)[C@@H](N)Cc1ccc(-c2cc(O[C@H](c3ccc(Cl)cc3-n3ccc(C)n3)C(F)(F)F)nc(N)n2)cc1,Potency,[4],inactive
same,Potency,[2],44.7 µM (active)
CCCCCCCN(CC)CCCC(O)c1ccc(NS(C)(=O)=O)cc1 (stereo not given),Potency,[4],24.1 µM (active)
C[N+]1(C)[C@@H]2C[C@@H](OC(=O)C(O)(c3cccs3)c3cccs3)C[C@H]1[C@@H]1O[C@@H]12,Potency,[4],inactive
same,Potency,[2],inactive
same,Potency,[3],inactive
CC(=O)OC[C@@H]1O[C@@H](n2ccc(=O)[nH]c2=O)[C@H](OC(C)=O)[C@H]1OC(C)=O,Potency,[4],inactive
Cc1ccccc1C(=O)Nc1ccc(C(=O)N2CCCC(O)c3cc(Cl)ccc32)c(C)c1 (stereo not given),Potency,[4],inactive
same,Potency,[2],inactive
same,Potency,[3],inactive
O=C(c1ccc(F)cc1)N1CCC[C@H](c2nc(-c3ccc(F)cc3)no2)C1,Potency,[4],inactive
CC(=O)N[C@H]1[C@@H]([C@H](O)[C@H](O)CO)OC(C(=O)O)=C[C@@H]1N=C(N)N,Potency,[4],inactive
C[C@@H](Cc1cc2c(c(C(N)=O)c1)N(CCCO)CC2)NCCOc1ccccc1OCC(F)(F)F,Potency,[4],inactive
same,Potency,[2],inactive
same,Potency,[3],inactive
CCCCC(=O)O[C@]1(C(=O)CO)[C@@H](C)C[C@H]2[C@@H]3CCC4=CC(=O)C=C[C@]4(C)[C@@]3(F)[C@@H](O)C[C@@]21C,Potency,[4],inactive
c1ccc(CNc2nc(NCc3ccccc3)c3ccccc3n2)cc1,Potency,[4],inactive
Cn1cnc(=N)c2[nH]cnc21,Potency,[4],inactive
CC1=C(C(=O)Nc2cc3cn[nH]c3cc2F)C(c2ccc(Cl)cc2F)N=C(c2ccnc(Cl)c2)N1 (stereo not given),Potency,[4],inactive
same,Potency,[2],inactive
same,Potency,[3],inactive
C[C@H]1C[C@H]2[C@@H]3CCC4=CC(=O)C=C[C@]4(C)[C@@H]3C(=O)C[C@]2(C)[C@@]1(O)C(=O)CO,Potency,[4],inactive
O=C1NC(=O)[C@@H](c2cn3c4c(cccc24)CCC3)[C@H]1c1c[nH]c2ccccc12,Potency,[4],inactive
COC1=C2C[C@@H](C)C[C@H](OC)[C@@H](O)[C@@H](C)C=C(C)[C@H](OC(N)=O)[C@@H](OC)C=CC=C(C)C(=O)NC(=CC1=O)C2=O,Potency,[4],inactive
COc1cc(OC)c(C=CS(=O)(=O)Cc2ccc(OC)c(NCC(=O)O)c2)c(OC)c1,Potency,[4],inactive
C=CC(=O)Nc1ccc2ncnc(Nc3ccc(OCc4cccc(F)c4)c(Cl)c3)c2c1,Potency,[4],inactive
same,Potency,[2],44.7 µM (active)
N[C@H]1CN(c2c(F)cc3c(=O)c(C(=O)O)cn(C4C[C@@H]4F)c3c2Cl)CC12CC2 (stereo not given in full),Potency,[4],inactive
same,Potency,[2],inactive
same,Potency,[3],inactive
CO[C@@H]1[C@@H](O)[C@H](O)[C@@H](n2c3c(Cl)cccc3c3c4c(c5c6cccc(Cl)c6[nH]c5c32)C(=O)NC4=O)O[C@@H]1CO,Potency,[4],inactive
CC(=O)NCC(=O)N1[C@H]2CC[C@H]1c1cc(Nc3ncc(C(F)(F)F)c(NC4CCC4)n3)ccc12,Potency,[4],inactive
OC[C@H]1OC(O)C[C@@H](O)[C@H]1O (stereo not given in full),Potency,[4],inactive
CCNC(=O)Nc1ccc(-c2nc3c(c(N4CCOC[C@H]4C)n2)CCN(C2COC2)C3)cc1,Potency,[4],inactive
CC[C@H](CC[C@@H](C)[C@H]1CC[C@H]2[C@@H]3CC=C4C[C@@H](O)CC[C@]4(C)[C@@H]3CC[C@]12C)C(C)C,Potency,[4],inactive
CN(C)CC(=O)N1CCC(c2ccc(NC(=O)c3ncc(C#N)[nH]3)c(C3=CCCCC3)c2)CC1,Potency,[4],inactive
same,Potency,[1],12.4 µM (active)
same,Potency,[3],inactive
same,Potency,[6],9.87 µM (active)
CCOC(=O)C1=C(C)NC(=S)NC1c1cccc(O)c1 (stereo not given),Potency,[4],inactive
C[C@H](O)[C@@H]1C(=O)N2C(C(=O)O)=C(S[C@@H]3CN[C@H](CNS(N)(=O)=O)C3)[C@@H](C)[C@@H]12,Potency,[4],inactive
same,Potency,[2],inactive
same,Potency,[3],inactive
c1cncc(CN2CCC(n3ncc4c(N5CCOCC5)nc(-c5ccc6[nH]ccc6c5)nc43)CC2)c1,Potency,[4],inactive
same,Potency,[2],inactive
same,Potency,[3],inactive
Cc1ncc(-c2ccnc(Nc3ccc(S(C)(=O)=O)cc3)n2)n1C(C)C,Potency,[2],inactive
same,Potency,[3],inactive
FC(F)(F)c1ccc(Nc2nc3ccc(Oc4ccnc(-c5ncc(C(F)(F)F)[nH]5)c4)cc3[nH]2)cc1,Potency,[4],inactive
same,Potency,[3],inactive
